The full data set covers some 7,900 targets. This sample favours those with a hit. About 0.6% of all pairs of compound and target were hits.
Key:
Assay in all cases: log2 fold change, soluble protein after heating vs DMSO (PISA); higher = thermal stabilisation; K562 cells, 10 uM, 30 min; active = over 0.2 and 3.5 SD of the protein, either way, in both replicates (recomputed)
[1] = compound: CC1=C(C=C(C=C1)NC(=O)C2=CC(=CC=C2)C(C)(C)C#N)NC3=CC4=C(C=C3)N=CN(C4=O)C
In short: (§1)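 Values are thermal stability changes relative to control samples and are taken from duplicates. They are stated as log2 fold changes. Before quantification by TMTpro 16plex LC-MS/MS with equalised channel sums, K562 cells at 2×10^6 cells/mL were treated with 10 μM compound for 30 min, heated in aliquots for 3 min across 48°C-58°C, pooled, extracted in PBS with 0.5% NP-40 at 4°C, and centrifuged at 21,000xg for 90 min to give the soluble supernatant.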

[2] = compound: CC1=C(C=C(C=C1)NC(=O)C2=CC(=CC=C2)N(C)C)NC(=O)C3=CC=C(C=C3)O
In short: as §1

[3] = compound: CC1=CC=C(C=C1)SC2=C3C=C(SC3=CN=C2)C(=O)N
In short: as §1

[4] = compound: CC1=NC(=CC=C1)C2=C(N=C(N2)C(C)(C)C)C3=CC4=NC=CN=C4C=C3
In short: as §1

Nexturastat A = compound: CCCCN(Cc1ccc(C(=O)NO)cc1)C(=O)Nc1ccccc1 [Nexturastat A]
In short: as §1

vemurafenib = compound: CCCS(=O)(=O)Nc1ccc(F)c(C(=O)c2c[nH]c3ncc(-c4ccc(Cl)cc4)cc23)c1F [vemurafenib]
In short: as §1

[5] = compound: CCCS(=O)(=O)Nc1ccc(F)c(C(=O)c2c[nH]c3ncc(Cl)cc23)c1F
In short: as §1

[6] = compound: CCCc1cc(C)[nH]c(=O)c1CNC(=O)c1cc(-c2ccnc(N3CCN(C)CC3)c2)cc2c1cnn2C(C)C
In short: as §1

givinostat = compound: CCN(CC)Cc1ccc2cc(COC(=O)Nc3ccc(C(=O)NO)cc3)ccc2c1 [givinostat]
In short: as §1

barasertib = compound: CCN(CCCOc1ccc2c(Nc3cc(CC(=O)Nc4cccc(F)c4)[nH]n3)ncnc2c1)CCOP(=O)(O)O [barasertib]
In short: as §1

[7] = compound: CC[C@@H]1C(=O)N(C)c2cnc(Nc3ccc(C(=O)NC4CCN(C)CC4)cc3OC)nc2N1C1CCCC1
In short: as §1

volasertib = compound: CC[C@@H]1C(=O)N(C)c2cnc(Nc3ccc(C(=O)N[C@H]4CC[C@H](N5CCN(CC6CC6)CC5)CC4)cc3OC)nc2N1C(C)C [volasertib]
In short: as §1

[8] = compound: CC[C@H](C)N1C=C(C2=C(C=C(C=C21)C3=CN=C(C=C3)N4CCNCC4)C(=O)NCC5=C(C=C(NC5=O)C)C)C
In short: as §1

epoxomicin = compound: CC[C@H](C)[C@@H](C(=O)N[C@@H]([C@@H](C)O)C(=O)N[C@@H](CC(C)C)C(=O)[C@]1(CO1)C)NC(=O)[C@H]([C@@H](C)CC)N(C)C(=O)C [epoxomicin]
In short: as §1

[9] = compound: CCn1c(C(=O)N(C2CC2)C2CC2)cc2c3c(ncn3C)c(Nc3cc(C)n(C)n3)nc21
In short: as §1

[10] = compound: CCn1cc(-c2ccnc3[nH]c(-c4cccc(CN(C)C)c4)cc23)c(-c2ccc(NC(=O)N(C)C)cc2)n1
In short: as §1

[11] = compound: CN(C)CC(=O)Nc1ccc2[nH]c(=O)c3ccccc3c2c1
In short: as §1

rosiglitazone = compound: CN(CCOC1=CC=C(C=C1)C[C@H]2C(=O)NC(=O)S2)C3=CC=CC=N3 (racemic) [rosiglitazone]
In short: as §1

[12] = compound: CN1C2=C(C3=C1C(=O)N(N=C3)CC4=CC(=CC=C4)N)SC(=C2)S(=O)C
In short: as §1

[13] = compound: CN1CCC(CNc2ccc3ncc(-c4cccc(OC(F)(F)F)c4)n3n2)CC1
In short: as §1

Measured: log2 fold change

HNRNPC isoform 2 (UniProt P07910)
UniProt P07910, sequence (P07910 whole entry, looked up): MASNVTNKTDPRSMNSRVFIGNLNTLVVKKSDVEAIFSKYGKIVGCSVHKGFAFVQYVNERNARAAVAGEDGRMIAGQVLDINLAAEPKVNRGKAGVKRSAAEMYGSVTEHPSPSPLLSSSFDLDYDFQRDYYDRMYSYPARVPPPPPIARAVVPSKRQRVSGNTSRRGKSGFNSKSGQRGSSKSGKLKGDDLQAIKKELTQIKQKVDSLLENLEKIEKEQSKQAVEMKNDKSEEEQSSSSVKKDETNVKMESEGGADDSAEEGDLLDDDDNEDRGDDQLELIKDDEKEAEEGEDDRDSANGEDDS
inactive: [1] 0.276 | [2] -0.074 | [3] -0.349 | [4] -0.045 | Nexturastat A 0.449 | vemurafenib -0.055 | [5] -0.191 | [6] 0.028 | givinostat 0.241 | barasertib -0.095 | [7] 0.238 | volasertib 0.276 | [8] 0.017 | epoxomicin -0.423 | [9] -0.19 | [10] 0.147 | [11] -0.151 | rosiglitazone -0.129 | [12] 0.467 | [13] -0.067

HADHB (UniProt P55084)
inactive: [1] 0.19 | [2] -0.248 | [3] -0.002 | [4] -0.012 | Nexturastat A -0.085 | vemurafenib -0.047 | [5] -0.042 | [6] 0.113 | givinostat 0.064 | barasertib 0 | [7] 0.082 | volasertib 0.462 | [8] 0.123 | epoxomicin 0.05 | [9] 0.161 | [10] -0.223 | [11] 0.015 | rosiglitazone -0.039 | [12] -0.058 | [13] -0.223

H2AZ1 (UniProt P0C0S5)
UniProt P0C0S5, sequence (P0C0S5 whole entry, looked up): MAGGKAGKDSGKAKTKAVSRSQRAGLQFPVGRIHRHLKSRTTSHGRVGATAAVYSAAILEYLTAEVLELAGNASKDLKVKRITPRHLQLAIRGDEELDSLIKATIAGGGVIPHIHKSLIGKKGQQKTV
inactive: [1] -0.051 | [2] 0 | [3] -0.174 | [4] -0.01 | vemurafenib -0.209 | [5] 0.233 | [6] 0.074 | givinostat 0.454 | barasertib -0.083 | [7] 0 | volasertib 0.065 | [8] -0.084 | epoxomicin -0.311 | [9] 0.054 | [10] 0.103 | [11] -0.071 | rosiglitazone -0.052 | [12] 0.435 | [13] 0.026
active: Nexturastat A 0.75

HSPA8 (UniProt P11142)
inactive: [1] 0.021 | [2] 0.005 | [3] -0.025 | [4] 0.011 | Nexturastat A -0.011 | vemurafenib -0.008 | [5] -0.02 | [6] 0.04 | givinostat -0.02 | barasertib -0.005 | [7] 0.001 | volasertib 0.113 | [8] -0.007 | epoxomicin 0.008 | [9] 0.012 | [10] -0.002 | [11] -0.037 | rosiglitazone -0.019 | [12] -0.034 | [13] 0.079

GNPAT (UniProt O15228)
active: [13] -0.354
inactive: [1] -0.03 | [2] -0.046 | [3] 0.007 | [4] 0 | Nexturastat A -0.039 | vemurafenib 0.023 | [5] 0.045 | [6] 0.03 | givinostat 0.022 | barasertib 0.044 | [7] -0.065 | volasertib -0.149 | [8] -0.02 | epoxomicin 0.04 | [9] 0.044 | [10] -0.066 | [11] -0.027 | rosiglitazone 0.066 | [12] -0.084

HP1BP3 (UniProt Q5SSJ5)
inactive: [1] 0.03 | [2] -0.026 | [3] -0.025 | [4] 0.017 | Nexturastat A 0.108 | vemurafenib -0.014 | [5] 0.018 | [6] -0.001 | givinostat 0.031 | barasertib -0.129 | [7] 0.122 | volasertib 0.054 | [8] -0.11 | epoxomicin -0.016 | [9] -0.015 | [10] 0.013 | [11] 0.046 | rosiglitazone -0.037 | [12] 0.126 | [13] 0.038

IFI30 (UniProt P13284)
active: [7] -0.443 | volasertib -0.436 | [13] -0.448
inactive: [1] -0.043 | [2] 0.043 | [3] 0.018 | [4] -0.046 | Nexturastat A 0.056 | vemurafenib 0.056 | [5] 0.183 | [6] 0.034 | givinostat 0.018 | barasertib 0.028 | [8] 0.038 | epoxomicin -0.014 | [9] -0.096 | [10] -0.098 | [11] -0.021 | rosiglitazone -0.061 | [12] -0.06

HNRNPH2 (UniProt P55795)
inactive: [1] 0.064 | [2] -0.027 | [3] 0.079 | [4] 0.058 | Nexturastat A 0.044 | vemurafenib 0.048 | [5] 0.208 | [6] 0.095 | givinostat 0.109 | barasertib 0.014 | [7] -0.119 | [8] 0.073 | epoxomicin -0.004 | [9] -0.202 | [10] 0 | [11] 0.069 | rosiglitazone 0.038 | [12] 0.087 | [13] -0.06
active: volasertib -0.667

GDPD1 (UniProt Q8N9F7)
inactive: [1] 0.003 | [2] -0.135 | [3] 0.022 | [4] -0.07 | Nexturastat A -0.026 | vemurafenib 0.022 | [5] -0.081 | [6] 0.099 | givinostat -0.046 | barasertib 0.001 | [7] 0.069 | volasertib 0.049 | [8] -0.019 | epoxomicin 0.017 | [9] -0.015 | [10] -0.188 | [11] 0.004 | rosiglitazone 0.083 | [12] -0.132 | [13] 0.092

FLNA (UniProt P21333)
UniProt P21333, sequence (P21333 whole entry, looked up): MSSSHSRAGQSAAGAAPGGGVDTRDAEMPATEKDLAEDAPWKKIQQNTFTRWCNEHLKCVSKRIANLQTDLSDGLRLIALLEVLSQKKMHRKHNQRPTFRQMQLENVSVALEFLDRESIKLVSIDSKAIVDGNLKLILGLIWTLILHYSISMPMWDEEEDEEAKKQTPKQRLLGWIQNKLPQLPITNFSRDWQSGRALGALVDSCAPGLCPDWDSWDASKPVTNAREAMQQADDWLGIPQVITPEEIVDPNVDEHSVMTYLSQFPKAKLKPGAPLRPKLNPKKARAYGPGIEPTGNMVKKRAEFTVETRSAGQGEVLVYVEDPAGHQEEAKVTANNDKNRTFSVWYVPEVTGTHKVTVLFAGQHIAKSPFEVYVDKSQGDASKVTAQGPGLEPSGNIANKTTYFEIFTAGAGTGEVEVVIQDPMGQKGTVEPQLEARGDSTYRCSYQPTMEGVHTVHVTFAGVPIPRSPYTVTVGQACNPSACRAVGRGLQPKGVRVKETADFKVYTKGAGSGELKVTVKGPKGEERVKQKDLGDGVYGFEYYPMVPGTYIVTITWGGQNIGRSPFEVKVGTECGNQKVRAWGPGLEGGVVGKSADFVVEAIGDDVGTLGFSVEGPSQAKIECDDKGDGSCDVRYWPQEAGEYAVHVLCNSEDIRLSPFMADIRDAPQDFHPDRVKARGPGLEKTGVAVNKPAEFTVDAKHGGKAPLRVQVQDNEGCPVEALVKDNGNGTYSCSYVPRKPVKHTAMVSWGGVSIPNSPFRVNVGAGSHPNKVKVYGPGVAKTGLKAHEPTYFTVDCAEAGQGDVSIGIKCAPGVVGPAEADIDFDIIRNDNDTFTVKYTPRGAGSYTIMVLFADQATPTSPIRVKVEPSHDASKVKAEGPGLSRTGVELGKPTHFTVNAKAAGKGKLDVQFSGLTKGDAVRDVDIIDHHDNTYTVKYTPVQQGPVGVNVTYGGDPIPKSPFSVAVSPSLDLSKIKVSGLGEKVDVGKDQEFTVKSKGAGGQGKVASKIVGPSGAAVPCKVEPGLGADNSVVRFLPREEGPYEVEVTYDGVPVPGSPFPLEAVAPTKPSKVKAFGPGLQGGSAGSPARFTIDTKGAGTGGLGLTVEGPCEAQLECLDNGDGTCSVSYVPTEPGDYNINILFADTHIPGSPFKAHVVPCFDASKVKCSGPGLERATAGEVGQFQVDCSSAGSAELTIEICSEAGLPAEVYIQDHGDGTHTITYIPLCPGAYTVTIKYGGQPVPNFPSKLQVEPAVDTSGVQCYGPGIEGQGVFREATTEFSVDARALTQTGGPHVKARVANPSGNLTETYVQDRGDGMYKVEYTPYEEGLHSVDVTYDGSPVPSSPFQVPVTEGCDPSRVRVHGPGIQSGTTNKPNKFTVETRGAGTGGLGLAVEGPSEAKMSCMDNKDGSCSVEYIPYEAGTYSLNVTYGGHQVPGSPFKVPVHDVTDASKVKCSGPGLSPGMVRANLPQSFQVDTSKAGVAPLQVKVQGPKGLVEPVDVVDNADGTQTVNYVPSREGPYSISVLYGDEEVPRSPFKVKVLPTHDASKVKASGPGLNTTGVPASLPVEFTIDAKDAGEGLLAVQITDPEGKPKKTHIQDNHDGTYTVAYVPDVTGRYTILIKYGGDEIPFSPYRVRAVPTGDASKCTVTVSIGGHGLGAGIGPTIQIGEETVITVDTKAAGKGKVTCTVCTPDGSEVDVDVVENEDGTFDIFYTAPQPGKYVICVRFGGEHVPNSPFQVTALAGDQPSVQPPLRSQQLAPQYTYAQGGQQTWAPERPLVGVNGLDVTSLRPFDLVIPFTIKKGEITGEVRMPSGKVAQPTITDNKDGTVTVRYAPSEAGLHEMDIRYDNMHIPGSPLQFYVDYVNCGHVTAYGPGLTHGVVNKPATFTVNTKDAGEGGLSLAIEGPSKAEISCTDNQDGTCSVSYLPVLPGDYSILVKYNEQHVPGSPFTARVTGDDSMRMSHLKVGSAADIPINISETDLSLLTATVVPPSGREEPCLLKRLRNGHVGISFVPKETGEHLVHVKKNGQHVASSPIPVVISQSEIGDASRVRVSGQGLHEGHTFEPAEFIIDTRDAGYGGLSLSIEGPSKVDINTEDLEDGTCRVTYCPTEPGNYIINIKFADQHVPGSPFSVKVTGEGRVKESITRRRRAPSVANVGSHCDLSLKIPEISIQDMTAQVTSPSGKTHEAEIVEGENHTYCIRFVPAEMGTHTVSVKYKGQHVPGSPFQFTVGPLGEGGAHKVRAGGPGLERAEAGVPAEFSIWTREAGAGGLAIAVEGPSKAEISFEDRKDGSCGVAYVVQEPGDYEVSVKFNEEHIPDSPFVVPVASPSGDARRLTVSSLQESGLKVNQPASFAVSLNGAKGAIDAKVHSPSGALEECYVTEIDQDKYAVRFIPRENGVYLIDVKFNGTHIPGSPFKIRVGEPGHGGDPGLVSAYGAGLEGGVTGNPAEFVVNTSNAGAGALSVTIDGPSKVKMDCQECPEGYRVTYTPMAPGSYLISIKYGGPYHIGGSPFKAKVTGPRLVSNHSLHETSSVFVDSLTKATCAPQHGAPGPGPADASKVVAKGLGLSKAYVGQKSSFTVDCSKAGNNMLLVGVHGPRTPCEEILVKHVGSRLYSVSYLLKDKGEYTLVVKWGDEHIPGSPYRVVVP
active: volasertib -0.375
inactive: [1] -0.03 | [2] -0.049 | [3] 0.015 | [4] 0.006 | Nexturastat A 0.092 | vemurafenib 0.021 | [5] 0.075 | [6] 0.044 | givinostat 0.092 | barasertib 0.019 | [7] -0.121 | [8] 0.078 | epoxomicin 0.063 | [9] -0.074 | [10] -0.004 | [11] 0.029 | rosiglitazone 0.019 | [12] 0.052 | [13] -0.12

GDI1 (UniProt P31150)
UniProt P31150, sequence (P31150 whole entry, looked up): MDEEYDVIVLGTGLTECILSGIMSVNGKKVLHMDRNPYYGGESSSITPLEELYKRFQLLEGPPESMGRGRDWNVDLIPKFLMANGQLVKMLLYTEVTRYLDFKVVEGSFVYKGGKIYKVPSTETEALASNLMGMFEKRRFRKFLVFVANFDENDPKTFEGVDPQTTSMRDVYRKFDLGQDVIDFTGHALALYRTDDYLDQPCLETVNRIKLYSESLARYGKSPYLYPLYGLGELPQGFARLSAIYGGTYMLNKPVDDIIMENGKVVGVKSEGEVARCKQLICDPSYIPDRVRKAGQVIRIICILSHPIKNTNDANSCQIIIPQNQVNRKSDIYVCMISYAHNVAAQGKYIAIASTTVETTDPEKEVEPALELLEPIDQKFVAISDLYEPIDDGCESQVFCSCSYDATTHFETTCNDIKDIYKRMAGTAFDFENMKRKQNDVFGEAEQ
inactive: [1] 0.007 | [2] 0.012 | [3] -0.003 | [4] 0.009 | Nexturastat A -0.051 | vemurafenib 0.015 | [5] -0.008 | [6] -0.027 | givinostat -0.032 | barasertib 0.012 | [7] 0.018 | volasertib 0.113 | [8] 0.025 | epoxomicin 0.022 | [9] -0.031 | [10] -0.068 | [11] -0.015 | rosiglitazone 0.027 | [12] -0.082 | [13] 0.008

GSTP1 (UniProt P09211)
UniProt P09211, sequence (P09211 whole entry, looked up): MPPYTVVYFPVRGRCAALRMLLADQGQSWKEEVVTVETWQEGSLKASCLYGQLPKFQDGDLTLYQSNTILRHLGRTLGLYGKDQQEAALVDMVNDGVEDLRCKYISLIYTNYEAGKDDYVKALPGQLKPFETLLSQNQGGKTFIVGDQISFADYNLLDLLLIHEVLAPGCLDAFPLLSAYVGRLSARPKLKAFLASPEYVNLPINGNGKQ
active: [7] 0.295 | volasertib 0.362
inactive: [1] 0.006 | [2] -0.003 | [3] 0.008 | [4] 0.008 | Nexturastat A -0.108 | vemurafenib 0.022 | [5] -0.006 | [6] -0.1 | givinostat -0.019 | barasertib 0.023 | [8] 0.009 | epoxomicin -0.025 | [9] 0.032 | [10] 0.012 | [11] -0.013 | rosiglitazone 0.007 | [12] -0.066 | [13] -0.034

GALNT1 (UniProt Q10472)
UniProt Q10472, sequence (Q10472 whole entry, looked up): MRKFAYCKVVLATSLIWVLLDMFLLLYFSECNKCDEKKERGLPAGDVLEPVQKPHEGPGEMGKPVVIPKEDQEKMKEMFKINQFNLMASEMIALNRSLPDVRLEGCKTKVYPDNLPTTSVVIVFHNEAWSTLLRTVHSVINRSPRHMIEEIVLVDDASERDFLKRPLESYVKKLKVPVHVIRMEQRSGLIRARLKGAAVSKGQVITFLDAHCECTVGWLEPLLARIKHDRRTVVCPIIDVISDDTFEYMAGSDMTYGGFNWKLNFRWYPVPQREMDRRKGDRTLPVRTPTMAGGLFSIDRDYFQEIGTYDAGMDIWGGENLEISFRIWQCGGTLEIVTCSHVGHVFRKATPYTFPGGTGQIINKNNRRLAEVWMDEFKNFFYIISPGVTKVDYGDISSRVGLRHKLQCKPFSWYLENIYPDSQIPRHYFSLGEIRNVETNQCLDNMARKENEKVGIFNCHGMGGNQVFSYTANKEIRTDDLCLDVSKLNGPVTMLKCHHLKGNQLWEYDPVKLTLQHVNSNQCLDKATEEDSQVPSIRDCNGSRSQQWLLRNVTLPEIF
active: volasertib -0.218
inactive: [1] -0.004 | [2] 0 | [3] 0.03 | [4] 0.067 | Nexturastat A 0.001 | vemurafenib 0.02 | [5] -0.021 | [6] -0.055 | givinostat 0.003 | barasertib 0.007 | [7] -0.06 | [8] -0.011 | epoxomicin -0.068 | [9] -0.005 | [10] -0.041 | [11] -0.011 | rosiglitazone 0.003 | [12] -0.074 | [13] 0.106

FUBP3 (UniProt Q96I24)
UniProt Q96I24, sequence (Q96I24 whole entry, looked up): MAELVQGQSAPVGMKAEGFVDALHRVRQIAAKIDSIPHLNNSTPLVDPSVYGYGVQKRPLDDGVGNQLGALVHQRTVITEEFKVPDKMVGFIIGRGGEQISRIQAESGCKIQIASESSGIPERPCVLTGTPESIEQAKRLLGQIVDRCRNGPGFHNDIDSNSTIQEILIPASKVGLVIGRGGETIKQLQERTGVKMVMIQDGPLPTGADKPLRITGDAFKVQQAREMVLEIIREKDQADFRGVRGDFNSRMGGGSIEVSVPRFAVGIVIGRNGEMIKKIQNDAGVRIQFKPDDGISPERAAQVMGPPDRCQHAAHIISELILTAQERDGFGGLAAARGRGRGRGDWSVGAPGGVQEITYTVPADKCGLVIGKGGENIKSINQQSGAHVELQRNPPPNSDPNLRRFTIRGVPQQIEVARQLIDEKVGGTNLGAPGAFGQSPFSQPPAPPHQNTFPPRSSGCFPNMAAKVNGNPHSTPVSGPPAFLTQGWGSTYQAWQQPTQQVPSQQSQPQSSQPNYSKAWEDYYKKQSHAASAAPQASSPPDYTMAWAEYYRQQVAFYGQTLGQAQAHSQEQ
inactive: [1] 0.021 | [2] -0.018 | [3] 0.01 | [4] 0.122 | Nexturastat A -0.114 | vemurafenib 0.035 | [5] 0.018 | [6] -0.059 | givinostat -0.023 | barasertib -0.012 | [7] 0.061 | [8] 0.045 | epoxomicin 0.021 | [9] 0.025 | [10] 0.064 | [11] -0.028 | rosiglitazone 0.016 | [12] 0.02 | [13] 0.059
active: volasertib -0.251

HOOK3 (UniProt Q86VS8)
inactive: [1] -0.024 | [2] -0.023 | [3] -0.014 | [4] -0.039 | Nexturastat A 0.034 | vemurafenib -0.014 | [5] -0.001 | [6] -0.026 | givinostat 0.091 | barasertib 0.008 | [7] -0.151 | [8] 0.034 | epoxomicin 0.004 | [9] 0.006 | [10] -0.017 | [11] 0.005 | rosiglitazone 0.09 | [12] 0.031
active: volasertib -0.395 | [13] -0.358

GTF3C4 (UniProt Q9UKN8)
inactive: [1] -0.025 | [2] -0.027 | [3] 0.038 | [4] 0.008 | Nexturastat A -0.052 | vemurafenib 0.032 | [5] 0.045 | [6] 0.033 | givinostat -0.007 | barasertib 0.003 | [7] -0.002 | [8] 0.001 | epoxomicin -0.001 | [9] -0.003 | [10] -0.003 | [11] -0.024 | rosiglitazone 0.012 | [12] 0.007 | [13] 0
active: volasertib -0.263
